{
  "source": "PubChem BioAssay AID504452",
  "about": "(The Scripps Research Institute Molecular Screening Center, 2011)",
  "note": "Activity calls are given as the source filed them. Rule as the data show it: active = activation above about 85%; inactive = the rest.",
  "data": [
    {"target": "Peroxisome proliferator-activated receptor gamma (Homo sapiens) (UniProt P37231)", "sequence (P37231 whole entry, looked up)": "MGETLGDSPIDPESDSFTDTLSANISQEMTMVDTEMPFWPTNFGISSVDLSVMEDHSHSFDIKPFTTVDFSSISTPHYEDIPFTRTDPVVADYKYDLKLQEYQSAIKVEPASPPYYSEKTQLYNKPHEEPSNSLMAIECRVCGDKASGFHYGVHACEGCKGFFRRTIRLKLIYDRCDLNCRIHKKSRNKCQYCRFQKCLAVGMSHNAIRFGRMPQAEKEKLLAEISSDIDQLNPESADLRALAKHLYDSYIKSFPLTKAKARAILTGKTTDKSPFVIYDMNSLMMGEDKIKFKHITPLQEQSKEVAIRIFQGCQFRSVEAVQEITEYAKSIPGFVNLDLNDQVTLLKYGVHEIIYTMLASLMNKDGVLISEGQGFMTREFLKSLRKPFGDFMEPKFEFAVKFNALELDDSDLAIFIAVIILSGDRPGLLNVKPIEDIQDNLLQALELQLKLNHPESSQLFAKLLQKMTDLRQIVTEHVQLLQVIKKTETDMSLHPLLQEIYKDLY", "assay": "partial agonism at human PPARgamma receptor – cell-based, luciferase reporter, luminescence, primary screen (AID 504452);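 also: Cos-1 cells carrying PPARgamma and a response element luciferase reporter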", "details": "cell-based PPARg luciferase reporter, at 5 µM, stronger effect = higher value; activation (% of full agonist control): measured here: relative to full agonist control", "units": {"activation (% of full agonist control)": "%"}, "values": [
      {"compound": "Cc1c(-n2cc(C(=O)c3cc(F)ccc3O)cc(C#N)c2=O)c(=O)n(-c2ccccc2)n1C", "activation (% of partial agonist control)": "96.7% (active)", "activation (% of full agonist control)": 43.7},
      {"compound": "CCOc1ccc(CN2CCN(Cc3cccc4nonc34)CC2CCO)cc1", "note": "(stereo unspecified)", "activation (% of full agonist control)": 44.9, "activation (% of partial agonist control)": "99.4% (active)"},
      {"compound": "CCOc1cc(N2CCOCC2)c(OCC)cc1NC(=O)c1oc2ccccc2c1C", "activation (% of full agonist control)": 29.4, "activation (% of partial agonist control)": "65.1% (inactive)"},
      {"compound": "CCN(C(=O)CSc1nnc(-c2ccc(F)cc2)c2ccccc12)C1CCS(=O)(=O)C1", "note": "(stereo unspecified)", "activation (% of full agonist control)": 34.5, "activation (% of partial agonist control)": "76.4% (inactive)"},
      {"compound": "COc1ccc(NC(=O)C(=O)c2cn(CC(=O)N3CCCC3)c3ccccc23)c(OC)c1", "activation (% of full agonist control)": 32.9, "activation (% of partial agonist control)": "72.7% (inactive)"},
      {"compound": "Cc1ccc(O)c(C(=O)c2cc(C#N)c(=O)n(C(C)c3ccccc3)c2)c1", "note": "(stereo unspecified)", "activation (% of partial agonist control)": "73.7% (inactive)", "activation (% of full agonist control)": 33.3},
      {"compound": "COc1ccc(C=NNS(=O)(=O)c2ccc(F)cc2)cc1COc1cc(F)ccc1[N+](=O)[O-]", "activation (% of full agonist control)": 42.9, "activation (% of partial agonist control)": "95% (active)"},
      {"compound": "O=C(CSc1nc(=O)n(CCCN2CCOCC2)c2c1CCC2)Nc1cccc(F)c1", "activation (% of full agonist control)": 40.3, "activation (% of partial agonist control)": "89.3% (active)"},
      {"compound": "Cc1nc2ccccn2c1/C(O)=C1\\C(=O)C(=O)N(CCN2CCOCC2)C1c1ccncc1", "note": "(stereo unspecified)", "activation (% of full agonist control)": 26.2, "activation (% of partial agonist control)": "58.1% (inactive)"},
      {"compound": "CCOC(=O)N1CCN(C(=O)c2ccc(S(=O)(=O)c3ccc(C)cc3)c(NC(C)=O)c2)CC1", "activation (% of full agonist control)": 37.2, "activation (% of partial agonist control)": "82.4% (inactive)"},
      {"compound": "CC(Oc1ccc(F)cc1)C(=O)Nc1cc(S(=O)(=O)N2CCOCC2)ccc1N1CCCCC1", "note": "(stereo unspecified)", "activation (% of partial agonist control)": "74.8% (inactive)", "activation (% of full agonist control)": 33.8},
      {"compound": "O=C1C(=O)N(CC2CCCO2)C(c2ccco2)/C1=C(/O)c1ccc(F)cc1", "note": "(stereo unspecified)", "activation (% of partial agonist control)": "33.1% (inactive)", "activation (% of full agonist control)": 15},
      {"compound": "COC(=O)c1sc(N2C(=O)C(O)=C(C(=O)c3ccc(C)o3)C2c2ccc(F)cc2)nc1C", "note": "(stereo unspecified)", "activation (% of full agonist control)": 29.9, "activation (% of partial agonist control)": "66.2% (inactive)"},
      {"compound": "O=C(OCC1OC(Oc2ccc(O)cc2)C(O)C(O)C1O)c1ccccc1", "note": "(stereo unspecified)", "activation (% of full agonist control)": 9.83, "activation (% of partial agonist control)": "21.8% (inactive)"},
      {"compound": "COc1ccc(N2C(=O)C(=O)/C(=C(/O)c3ccc(C)cc3)C2c2cccnc2)cc1", "note": "(stereo unspecified)", "activation (% of partial agonist control)": "63.8% (inactive)", "activation (% of full agonist control)": 28.8},
      {"compound": "O=c1c(S(=O)(=O)c2ccc(Cl)cc2)cn(Cc2ccccc2)c2ccc(F)cc12", "activation (% of full agonist control)": 38, "activation (% of partial agonist control)": "84.1% (inactive)"},
      {"compound": "O=C(CSc1nc(=O)n(CCN2CCOCC2)c2c1CCCC2)Nc1cccc([N+](=O)[O-])c1", "activation (% of partial agonist control)": "106% (active)", "activation (% of full agonist control)": 47.7},
      {"compound": "O=C(CC(C(=O)N1CCc2ccccc21)n1ccnc1)NCc1ccccc1", "note": "(stereo unspecified)", "activation (% of partial agonist control)": "31.2% (inactive)", "activation (% of full agonist control)": 14.1},
      {"compound": "COc1ccc(CNC(=O)Cn2c(=O)n(CCC(=O)N3CCCCC3)c(=O)c3sccc32)cc1", "activation (% of full agonist control)": 46.4, "activation (% of partial agonist control)": "103% (active)"},
      {"compound": "COc1ccc(N(CC(=O)N2c3ccccc3CC2C)S(=O)(=O)c2c(C)nn(C)c2C)cc1", "note": "(stereo unspecified)", "activation (% of full agonist control)": 32.3, "activation (% of partial agonist control)": "71.5% (inactive)"},
      {"compound": "O=C(c1ccc(F)cc1)c1cn(Cc2ccc(F)cc2)c2cc3c(cc2c1=O)OCCO3", "activation (% of partial agonist control)": "83.8% (inactive)", "activation (% of full agonist control)": 37.8},
      {"compound": "CCn1cnc2c1c(=O)n(Cc1cccc([N+](=O)[O-])c1)c(=O)n2Cc1ccccc1", "activation (% of full agonist control)": 64.1, "activation (% of partial agonist control)": "142% (active)"},
      {"compound": "Cc1cc(N2C(=O)C(O)=C(C(=O)c3ccc(C)o3)C2c2cccc(Oc3ccccc3)c2)no1", "note": "(stereo unspecified)", "activation (% of partial agonist control)": "75.5% (inactive)", "activation (% of full agonist control)": 34.1},
      {"compound": "N=c1c(C(=O)NCCc2ccccc2)cc2c(=O)n3ccccc3nc2n1CC1CCCO1", "note": "(stereo unspecified)", "activation (% of full agonist control)": 34.6, "activation (% of partial agonist control)": "76.7% (inactive)"},
      {"compound": "Cc1ccc(C)c(/C(O)=C2/C(=O)C(=O)N(CCN3CCOCC3)C2c2ccc(C)o2)c1", "note": "(stereo unspecified)", "activation (% of partial agonist control)": "20.4% (inactive)", "activation (% of full agonist control)": 9.22},
      {"compound": "COC(=O)C1=CN(Cc2ccccc2)C=C(C(=O)OC)C1c1ccc(OC)c(OC)c1", "activation (% of partial agonist control)": "57.3% (inactive)", "activation (% of full agonist control)": 25.9},
      {"compound": "COc1ccc(N2C(=O)C(CN3CCN(C)CC3)C2c2ccccc2)cc1", "note": "(stereo unspecified)", "activation (% of full agonist control)": 31.9, "activation (% of partial agonist control)": "70.6% (inactive)"},
      {"compound": "COc1cccc(NS(=O)(=O)c2ccc3c(c2)C2C=CCC2C(c2ccc(C(=O)O)cc2)N3)c1", "note": "(stereo unspecified)", "activation (% of full agonist control)": 32.7, "activation (% of partial agonist control)": "72.4% (inactive)"},
      {"compound": "O=C(NCC(c1ccco1)N1CCc2ccccc2C1)c1cccc(F)c1", "note": "(stereo unspecified)", "activation (% of full agonist control)": 33.4, "activation (% of partial agonist control)": "74% (inactive)"},
      {"compound": "COc1ccc(O)c(C(=O)c2cc(C#N)c(=O)n(-c3ccc(Cl)cc3)c2)c1", "activation (% of full agonist control)": 40, "activation (% of partial agonist control)": "88.5% (active)"},
      {"compound": "O=C(COc1coc(CN2CCc3ccccc3C2)cc1=O)Nc1cccc(Cl)c1", "activation (% of partial agonist control)": "64.6% (inactive)", "activation (% of full agonist control)": 29.2},
      {"compound": "OCCC1CN(Cc2cccn2-c2cccnc2)CCN1Cc1ccc(F)cc1", "note": "(stereo unspecified)", "activation (% of full agonist control)": 29.8, "activation (% of partial agonist control)": "66% (inactive)"},
      {"compound": "COc1ccccc1N1C(=O)C2C(c3ccc(F)cc3)NN(C(=O)c3ccc(C)cc3)C2C1=O", "note": "(stereo unspecified)", "activation (% of partial agonist control)": "66.5% (inactive)", "activation (% of full agonist control)": 30.1},
      {"compound": "COc1cc(CN2CCN(c3cccc(C)c3C)CC2)cc([N+](=O)[O-])c1O", "activation (% of full agonist control)": 33.7, "activation (% of partial agonist control)": "74.7% (inactive)"},
      {"compound": "COc1ccc(-n2c3c(cc(C(=O)NNc4ccccc4C)c2=O)C(=O)CC(C)(C)C3)cc1", "activation (% of full agonist control)": 32.7, "activation (% of partial agonist control)": "72.5% (inactive)"},
      {"compound": "CCOc1ccc2nc(N3C(=O)C(O)=C(C(=O)c4ccco4)C3c3ccco3)sc2c1", "note": "(stereo unspecified)", "activation (% of partial agonist control)": "85.2% (active)", "activation (% of full agonist control)": 38.5},
      {"compound": "O=C1C2CCCN2c2ccc(S(=O)(=O)N3CCOCC3)cc2N1Cc1cccc(C(F)(F)F)c1", "note": "(stereo unspecified)", "activation (% of partial agonist control)": "71.8% (inactive)", "activation (% of full agonist control)": 32.4},
      {"compound": "COCCn1cnc2c1c(=O)n(Cc1cc(C(C)=O)ccc1OC)c(=O)n2Cc1ccccc1", "activation (% of full agonist control)": 39.8, "activation (% of partial agonist control)": "88.2% (active)"}
    ]}
  ]
}
